Screening results as filed in PubChem.
FLuc counter: inhibits or activates purified firefly luciferase, miR-21 counter-screen | P08659 | purified FLuc, Km substrates, luminescence inhibition | Potency, µM (series often up to 57.5 µM), for the others: at the top dose activity change, negative = inhibition, most hits filed as inhibitors | 360,000 tested, 6.9% active | AID 588342;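 further: plate controls were vehicle for no effect and reference inhibitor for full effect; nearly all actives have a fitted effect of over 55% in size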
Target sequence (P08659 whole entry, looked up): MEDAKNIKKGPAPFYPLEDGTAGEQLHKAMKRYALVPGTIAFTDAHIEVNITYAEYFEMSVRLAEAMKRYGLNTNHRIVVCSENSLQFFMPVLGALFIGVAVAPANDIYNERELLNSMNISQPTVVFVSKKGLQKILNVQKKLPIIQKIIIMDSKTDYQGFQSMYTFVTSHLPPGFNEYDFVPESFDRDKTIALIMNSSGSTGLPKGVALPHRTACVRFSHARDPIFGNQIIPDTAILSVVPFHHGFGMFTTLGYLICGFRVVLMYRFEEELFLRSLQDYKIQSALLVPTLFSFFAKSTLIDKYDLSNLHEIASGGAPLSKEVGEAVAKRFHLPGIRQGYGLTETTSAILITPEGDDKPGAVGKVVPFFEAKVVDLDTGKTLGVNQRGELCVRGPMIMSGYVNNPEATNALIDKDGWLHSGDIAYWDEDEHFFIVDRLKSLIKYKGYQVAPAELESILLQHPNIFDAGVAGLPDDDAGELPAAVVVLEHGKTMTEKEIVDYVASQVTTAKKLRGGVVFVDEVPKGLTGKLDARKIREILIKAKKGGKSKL
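Purified P. pyralis luciferase, 10 nM final, with Km-level 10 uM D-luciferin and 10 uM ATP in 50 mM Tris acetate pH 7.5, 10 mM Mg acetate, 0.01% Tween-20, 0.05% BSA; 6-point qHTS titration about 60 µM downward; luminescence read.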
Rab9 promoter act: activators of Rab9 promoter. Potency, µM (highest dose often 9.22 µM), for inactives: top-dose activation, negative = inhibition, actives largely listed as activators. Huh7 Rab9 promoter-luciferase reporter, luminescence, 24 h. 320,000 tested, 2.8% active. AID 485297; further: % of control where 0% means no effect; nearly all actives have a fitted effect of over 60% in size
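Huh7 cells stably carrying a Rab9 promoter-luciferase reporter, 1500 cells per well in OP-MEM I with 10% FBS, treated with compound 24 hours at 37C. Luciferase activity read by luminescence after 10 minutes with Amplite reagent.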
ELG1 genotox: induces genotoxicity in HEK293T cells with luciferase-tagged ELG1; Potency, µM (titrated, usually from 46 µM), inactives show at the top dose activity change, positive = activation, actives largely listed as activators; AID 504466; 330,000 tested, 1.3% active; HEK293T ELG1-luciferase reporter, luminescence, 16 h; further: % of control where 0% means no effect; nearly all actives have a fitted effect of over 60% in size
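Quantitative HTS format in 1536-well plates. HEK293T ELG1-luciferase reporter cells receive test compound and are incubated 16 hr at 37 °C, 5% CO2; ONE-Glo added, 30 min room temperature, then luminescence read.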
SMN2 splice enh: SMN2 splice variant enhancement; HEK293 SMN2-luciferase splicing reporter, luminescence, 30-36 h; Potency, µM (titrated, usually from 46.1 µM), without a hit: at the highest dose activity change, positive = activation, usual class: activators; 210,000 tested, 2.8% active; AID 1458; further: % of control where 0% means no effect; nearly all actives have a fitted effect of over 55% in size
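HEK293 cells carry an SMN2 […]–luciferase reporter in which exon 7 inclusion puts luciferase in frame. Cells were plated 10-12 h before compound addition, then incubated 30-36 h at 37C. ONE-Glo luminescence was read; sodium butyrate at 4.5 mM final served as control.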
NPC1 prom act: NPC1 promoter activation | Huh7 NPC1 promoter luciferase reporter, 24 h | Potency, µM (highest dose often 9.22 µM), without a hit: at the highest dose activation, usual class: activators | 320,000 tested, 2.4% active; further: % of control where 0% means no effect; nearly all actives have a fitted effect of over 60% in size
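Stable NPC1-promoter luciferase Huh7 line; cpd (DMSO) 24 h, 37 °C, 5% CO2; Amplite luciferase reagent 10 min RT; luminescence readout. qHTS format.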
* = called active by the depositor; [ ] = another dose, or the depositor's remark. Most compounds without a hit are left out; they make up all but 7.5% or so of the library. The call rests on the fitted dose curve; in most records, active means well fitted curve in the direction sought with a large enough effect; inconclusive means small, poorly fitted or top-dose-only effect, or another doubt; inactive means no such curve, though single readings can be large; an effect the other way counts as inactive or inconclusive. Potency means the concentration at half of the fitted maximal effect.

Screening CC(O)CCc1ccc(O)cc1 (stereo not given) returned FLuc counter 0%, Rab9 promoter act -3%, ELG1 genotox 5%, SMN2 splice enh 1% and NPC1 prom act -4%.
Cc1ccc2cc(-c3noc(C(C)(C)C)n3)c(=O)[nH]c2c1 was read as FLuc counter -18%, Rab9 promoter act 21%, ELG1 genotox 1%, SMN2 splice enh -4% and NPC1 prom act 8%.
Screening Cc1ccc(/C=C2/CCc3c([nH]c4ccccc34)C2=O)cc1 returned FLuc counter 0.76µM*, Rab9 promoter act 0.45µM*, ELG1 genotox inconclusive, SMN2 splice enh 6.3µM* and NPC1 prom act 0.5µM*.
`Cc1cccc(COc2ccccc2C(=O)NC2CCC(O)CC2)c1` (stereo not given) gave FLuc counter 1%, Rab9 promoter act -5%, ELG1 genotox 13% and NPC1 prom act -1%.
`COc1ccccc1Nc1nc(-c2cccc(N3C(=O)c4ccccc4C3=O)c2)cs1` gave FLuc counter 6.7µM*, Rab9 promoter act -4%, ELG1 genotox 1%, SMN2 splice enh 6% and NPC1 prom act -1%.
Screening COc1ccccc1/C=C/C=C1\Oc2c(ccc(O)c2CN2CCN(CCO)CC2)C1=O returned FLuc counter 3.8µM*, Rab9 promoter act 3%, ELG1 genotox 9%, SMN2 splice enh 24% and NPC1 prom act 3%.
For NS(=O)(=O)c1ccc(NC(=O)C2(c3ccccc3)CCCC2)cc1 the results were FLuc counter 0%, Rab9 promoter act -3%, ELG1 genotox 3%, SMN2 splice enh 0% and NPC1 prom act -4%.
Screening COc1cc(NC(=O)c2cc3ccccc3o2)ccc1NC(=O)c1ccco1 returned FLuc counter -2%, Rab9 promoter act -10%, ELG1 genotox -2% and NPC1 prom act -5%.
`Cc1c(Cl)cccc1NC(=S)Nc1ccccn1` gave FLuc counter 4%, Rab9 promoter act -25%, ELG1 genotox -7%, SMN2 splice enh 12% and NPC1 prom act -25%.
`COC(=O)Cc1ccc(N(Cc2ccccc2F)S(=O)(=O)c2ccc(C)cc2)cc1` gave FLuc counter -1%, Rab9 promoter act -13%, ELG1 genotox 0% and NPC1 prom act 1%.
O=c1c2c3c(sc2nc2sc(C4CC4)nn12)CCCC3 was read as FLuc counter 3µM*, Rab9 promoter act 4µM*, ELG1 genotox 5.8µM*, SMN2 splice enh 7.9µM* and NPC1 prom act 2.5µM*.
`O=C(Cn1ncc(N2CCCC2)c(Cl)c1=O)c1ccc(Cl)cc1` gave FLuc counter 21µM*, Rab9 promoter act 1.4µM*, ELG1 genotox inconclusive, SMN2 splice enh 13µM* and NPC1 prom act 2.5µM*.
Screening Cc1ccc2cc(CCNC(=O)c3ccco3)c(=O)[nH]c2c1 returned FLuc counter 19µM*, Rab9 promoter act 2.5µM*, ELG1 genotox 18%, SMN2 splice enh 10µM* and NPC1 prom act inconclusive.
Screening O=C(Cc1cccs1)NNC(=S)NC(=O)c1ccccc1 returned FLuc counter -2%, Rab9 promoter act -3%, ELG1 genotox 4%, SMN2 splice enh -28% and NPC1 prom act -2%.
For CCOc1ccc(C(=O)C(c2ccccc2)N2CCOCC2)cc1 (stereo not given) the results were FLuc counter -3%, Rab9 promoter act 9%, ELG1 genotox 0%, SMN2 splice enh -2% and NPC1 prom act -1%.
For CCOc1ccc(CCNC(=O)CCCn2c(=O)c3cccn3c3ccccc32)cc1 the results were FLuc counter 4%.
OC(COc1ccc2ccccc2c1Cl)CN1CCOCC1 (stereo not given) was read as FLuc counter 17µM*, Rab9 promoter act inconclusive, ELG1 genotox inconclusive, SMN2 splice enh inconclusive and NPC1 prom act inconclusive.
`Cc1cc(C(=O)CN2C(=O)NC3(CCCCC3C)C2=O)c(C)n1Cc1cccs1` (stereo not given) gave FLuc counter 6.7µM*, Rab9 promoter act 2.8µM*, ELG1 genotox inconclusive, SMN2 splice enh 16µM* and NPC1 prom act 4µM*.
Screening Cc1ccc(-n2c(O)c(C=Nc3ccccc3-c3n[nH]c(=S)[nH]c3=O)c3ccccc3c2=O)cc1C returned FLuc counter -5%, Rab9 promoter act -4%, ELG1 genotox -5%, SMN2 splice enh 7% and NPC1 prom act -2%.
For COc1ccnc(Nc2cccc(C)c2)c1C#N the results were FLuc counter -2%, Rab9 promoter act 3%, ELG1 genotox 0%, SMN2 splice enh -6% and NPC1 prom act -5%.
O=C(c1ccc(F)cc1)c1ccc(N2CCCCC2)cc1 was read as FLuc counter 6.7µM*, Rab9 promoter act 2.5µM*, ELG1 genotox inconclusive and NPC1 prom act 2.8µM*.
`COc1ccc2c(c1)c(=O)oc1c(C)c(OCC(=O)N3CCc4ccccc4C3)ccc12` gave FLuc counter -13%, Rab9 promoter act 7%, ELG1 genotox 2%, SMN2 splice enh -18% and NPC1 prom act -2%.
Screening O=C(/C=C/c1ccncc1)c1ccc2c(c1)OCCO2 returned FLuc counter 12µM*, Rab9 promoter act -3%, ELG1 genotox 11% and NPC1 prom act 1%.
CCn1c(SCC(=O)c2ccc(Cl)cc2)nnc1-c1cccs1 was read as FLuc counter 24µM*, Rab9 promoter act 16%, ELG1 genotox 5%, SMN2 splice enh -7% and NPC1 prom act 0%.
`CCOC(=O)c1cccc(NC(=O)/C=C/c2ccc([N+](=O)[O-])cc2)c1` gave FLuc counter 2.7µM*, Rab9 promoter act 8%, ELG1 genotox 2%, SMN2 splice enh -56% and NPC1 prom act 3%.
`CC(=O)Nc1nc(C)c(C(C)=O)s1` gave FLuc counter 0%, Rab9 promoter act 9%, ELG1 genotox -5%, SMN2 splice enh 2% and NPC1 prom act -2%.
O=C(Nn1cnnc1)c1cc2c(s1)CCCC2 was read as FLuc counter 21µM*, Rab9 promoter act 2%, ELG1 genotox 4%, SMN2 splice enh 7% and NPC1 prom act 7%.
`Cc1c(NC2=NC(C)(C)Cc3ccccc32)c(=O)n(-c2ccccc2)n1C` gave FLuc counter 2%, Rab9 promoter act -3%, ELG1 genotox 2%, SMN2 splice enh 1% and NPC1 prom act -1%.
CC(=O)c1ccc(NC(=O)Nc2ccc(Cl)cc2)cc1 was read as FLuc counter 12µM*, Rab9 promoter act 1.4µM*, ELG1 genotox 2.1µM*, SMN2 splice enh 13µM* and NPC1 prom act 1.4µM*.
For Cc1ccc(NC(=O)c2cnn(-c3ccccc3)c2C)cc1C the results were FLuc counter 0.34µM*, Rab9 promoter act 0.63µM*, ELG1 genotox inconclusive and NPC1 prom act 0.4µM*.
`Cc1ccc(NC(=S)N=Nc2c(O)n(C)c3ccc(S(=O)(=O)N4CCOCC4)cc23)cc1C` gave FLuc counter 5%, Rab9 promoter act -17%, ELG1 genotox -5%, SMN2 splice enh -47% and NPC1 prom act -11%.
COc1ccc(NC(=O)CN2CCCC(C)C2)c([N+](=O)[O-])c1 (stereo not given) was read as FLuc counter -14%, Rab9 promoter act 8%, ELG1 genotox -1%, SMN2 splice enh -9% and NPC1 prom act 3%.
